Rows were chosen to be rich in hits. Some 19% of all compounds tested hit in one or more screens of this group.
Lassa entry inh: blocks Lassa virus binding to or entry into cells | Lassa virus pseudotype entry inhibition, cell reporter | Potency, µM (titrated, usually from 37.9 µM), for inactives: at the top dose activity change, negative = inhibition, usual class: inhibitors | 300,000 tested, 1.2% active | AID 540256; calls by dose curve; tested in HEK293 cells; further: potency means the concentration at half of the fitted maximal effect; on the % scale 0 is the no-effect control and ±100 the full control effect; nearly all actives have a fitted effect of over 50% in size
Shiga inhibitor: inhibitors of Shiga toxin in Vero cells; AID 2315; Vero cells, Shiga toxin protein synthesis inhibition reporter; 290,000 tested, 9.2% active; inhibition, % at 38.7 µM; in the data active means inhibition mostly above about 28%, no sharp cut-off; inactive means mostly below about 43%; further: 0% is about no effect
Pf growth 48h: inhibits P. falciparum growth in the first generation, 48 h; P. falciparum luciferase growth in erythrocytes, 48 h; Potency, µM (top dose mostly 28.7 µM), for inactives: at the top dose activity change, negative = inhibition, usual class: inhibitors; 310,000 tested, 5.9% active; AID 504832; further: potency means the concentration at half of the fitted maximal effect; on the % scale 0 is the no-effect control and ±100 the full control effect
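Luminescence readout; reporter = integrated firefly luciferase in P. falciparum. RBC culture at 2% hematocrit, 0.1% parasitemia final, 37 C/5% CO2; decreased signal taken as growth inhibition.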
Pf growth 96h: P. falciparum growth inhibition at 96 hours; P. falciparum luciferase reporter growth, 96 h; Potency, µM (highest dose often 28.7 µM), without a hit: at the highest dose activity change, negative = inhibition, usual class: inhibitors; 320,000 tested, 6.9% active; AID 504834; further: potency means the concentration at half of the fitted maximal effect; on the % scale 0 is the no-effect control and ±100 the full control effect
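P. falciparum expressing integrated firefly luciferase grown in erythrocytes (2% hematocrit, 0.05% parasitemia final) with compounds for 96 hours at 37 C, 5% CO2. Growth inhibition read as loss of luminescence after adding luciferase detection reagent.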
Cycloheximide cs: counter-screen hit for Shiga toxin inhibitors, cycloheximide; 300,000 tested, 12% active; max response, %; AID 2314; cell reporter, cycloheximide protein synthesis inhibition counterscreen; in the data active means max response mostly above about 13%, no sharp cut-off; inactive means mostly below about 14%; further: read at 38.3 µM for the half of the compounds with a filed dose; 0% is about no effect
Marburg entry inh: inhibitors of Marburg virus binding or cell entry; Marburg virus pseudotyped entry inhibition, cell reporter; Potency, µM (top dose mostly 37.8 µM), for the others: at the highest dose activity change, negative = inhibition, usual class: inhibitors; AID 540276; 300,000 tested, 1.8% active; calls by dose curve; tested in HEK293 cells; further: potency means the concentration at half of the fitted maximal effect; on the % scale 0 is the no-effect control and ±100 the full control effect
* marks the source's active call; other numbers are inactive results; ? = inconclusive; . = no result shown; ! = a repeat was not active; [ ] = dose if it differs, or a comment. Unless noted, the call rests on the fitted dose curve; in most records, active means well fitted inhibition curve with a large enough effect; inconclusive means small, poorly fitted or top-dose-only effect, or another doubt; inactive means no such curve, though single readings can be large or run the other way.

SMILES	Lassa entry inh	Shiga inhibitor	Pf growth 48h	Pf growth 96h	Cycloheximide cs	Marburg entry inh
O=C(Nc1ccccc1C(=O)N1CCN(Cc2ccccc2)CC1)c1ccccc1	-13.5%	-5.4	-3.2%	-1.2%	-3.1	-4.6%
O=S(=O)(NC1CCCCC1N1CCN(c2cccc(Cl)c2)CC1)c1ccccc1 (centres undefined)	.	-8.4	14.7µM*	-5.8%	-4.2	.
Cc1ccc(-c2nn(CC(=O)NCc3cc(-c4nn(C)c(=O)c5ccccc45)ccc3C)c(=O)c3ccccc23)cc1	?	-12.0	5.9%	.	-3.8	3.16µM*!
COc1ccc(CCNC(=O)CSc2nc3[nH]ncc3c(=O)n2-c2ccc(Cl)cc2Cl)cc1OC	.	-12.9	?	?	-2.6	.
CN(CC1CCN(CCc2cccc(C(F)(F)F)c2)CC1)C(=O)c1ccc(F)cc1F	.	9.9	?	18.3%	0.6	.
CC(SC(C)C(=O)NN=Cc1cccc(Cl)c1)C(=O)NN=Cc1cccc(Cl)c1 (centres undefined)	-8.2%[46.1 µM]	.	.	.	.	?
CC1CCN(S(=O)(=O)c2ccc3c(c2)c(=O)c(C(=O)NCc2cccs2)cn3C)CC1	-27.9%	-17.4	10.7%	-14.6%	-3.7	-23.4%
CN(N)c1ccc2c(C(F)(F)F)cc(C(F)(F)F)nc2n1	10.9%	-21.5	-8.5%	3.3%	-4.0	22.9%[46.1 µM]
CC(C)(Oc1ccc(Cl)cc1)C(=O)Nc1cccnc1	10.1%	-21.6	1.6%	?	-3.0	-11.2%
CCOC(=O)N/N=C\c1ccc(OC/C=C/c2ccccc2)cc1	-0.6%[46.1 µM]	17.5	?	?	11.6	-1.0%[46.1 µM]
COc1ccc(OCc2cc(C(=O)O)c(C)o2)cc1	.	26.4	122.7%	96.5%	33.0*	3.4%
CCCCn1c(SCC(=O)Nc2ccc3c(c2)OCCO3)nnc1C(CC)N(C)C (centres undefined)	.	.	?	-45.2%	.	.
CCC1C(=O)NCCN1C(=O)c1ccc(OC)c(OC2CCN(C(C)=O)CC2)c1 (centres undefined)	-0.7%	-1.5	22.2%	?	-1.9	27.2%
Cc1cccc(N2CCN(S(=O)(=O)c3ccc4c(c3)C(C(C)C)C(=O)N4)CC2)c1C (centres undefined)	1.26µM*	.	.	.	.	.
Cc1csc(NC(=O)CSc2nnc(CCNC(=O)c3ccc(Cl)c(Cl)c3)n2C)n1	10.8%	-7.4	.	-3.9%	15.4	19.0%
CCOc1ccc2nc(N3CCCC(C(=O)NCCCN4CC(C)CC(C)C4)C3)sc2c1 (centres undefined)	.	23.1	?	?	31.7*	.
CC(C)N(Cc1nc(-c2ccc(Cl)cc2)no1)C(=O)C(c1ccccc1)c1ccccc1	-1.7%	25.6	.	8.28µM*	-2.2	?
O=C(NCCc1ccccn1)c1cncc(Br)c1	?	37.1	62.4%	70.3%	19.6*	?
COc1ccc(S(=O)(=O)c2c(O)cc(C)c(NS(=O)(=O)c3ccccc3)c2C)cc1	-27.6%[46.1 µM]	-3.3	0.0%	?	0.8	?
CCOc1ccc(NC(=O)c2ccccc2NC(=O)CN2CCN(C(C)=O)CC2)cc1	-12.6%	-6.5	?	8.3%	13.0	-3.3%
O=C(COc1ccc(=O)n(-c2ccccc2)n1)Nc1ccccc1	.	3.7	?	-1.9%	-2.1	.
COc1ccccc1NC(=O)CN(c1ccccc1)S(=O)(=O)c1ccccc1	.	.	26.6%	-26.8%	-5.5	.
CC(=O)c1ccccc1C(=O)N1CCCC(CCC(=O)N2CCN(c3ccccn3)CC2)C1 (centres undefined)	-15.3%	0.9	-4.7%	16.9%	0.2	0.8%
COc1ccc(Cl)cc1NC(=O)CCn1cnc2ccccc2c1=O	-6.6%	-2.9	-13.4%	6.7%	-0.2	-1.1%
OCCN1CCN(c2ncnc3c2sc2nc(N4CCOCC4)c4c(c23)CCC4)CC1	-10.9%	-16.6	13.1µM*	-9.7%	-3.6	?
SMILES	Lassa entry inh	Shiga inhibitor	Pf growth 48h	Pf growth 96h	Cycloheximide cs	Marburg entry inh
COC(=O)C(CCCCNC(=O)OCc1ccccc1)NC(=O)CN (centres undefined)	4.7%	20.9	-4.0%	?	-3.0	?
C/C(=N\NC(=O)C(C)Sc1ccccc1)C(C)(C)C (centres undefined)	10.8%	-12.0	12.2%	108.9%	1.8	1.7%
c1ccc(CN2c3ccccc3-c3nc4ccccc4n3C2c2ccccn2)cc1 (centres undefined)	14.8%	14.9	7.38µM*	4.15µM*	-2.9	1.0%
Cc1ccc(S(=O)(=O)N2CCC(C(=O)N3CCc4ccccc43)CC2)cc1	-6.0%	-26.5	9.1%	4.1%	-5.7	-0.9%
COc1cc(/C=C/c2ccccc2)cc(OC)c1	-2.3%[46.1 µM]	.	.	.	.	?
CCOC(=O)C1=C(c2ccccc2)N=c2s/c(=C\c3cc(OC)c(OC)c(OC)c3)c(=O)n2C1c1cccs1 (centres undefined)	?	24.6	0.657µM*	?	3.7	?
O=C(NCc1ccncc1)/C(=N/O)c1ccccc1	?	17.1	30.0%	10.4µM*	-1.9	-0.4%
CCc1ccc2oc(C(=O)NCc3ccncc3)c(C)c2c1	0.1%	50.3*	25.4%	?	21.9*	7.7%
CCc1nc(N2CCN(C(=O)c3ccco3)CC2)c(C#N)c2c1COC(C)(C)C2	?	-2.5	10.4µM*	?	3.0	-6.3%[46.1 µM]
O=C(CSc1ccc(-c2cccc([N+](=O)[O-])c2)nn1)N1CCCC1	26.2%	25.2	-25.7%	?	30.2	3.1%[46.1 µM]
COC(=O)[C@]1(CC(C)C)N[C@H](c2ccc(-c3ccc(Cl)c(Cl)c3)cc2)[C@@H]2C(=O)N(C)C(=O)[C@@H]21	.	.	7.38µM*	4.65µM*	.	.
c1csc(-c2nc(-c3ccc(-c4ccon4)s3)no2)c1	.	65.4*	392.8%	259.9%	56.1*	.
O=c1oc2ccccc2n1Cc1cccc(C(F)(F)F)c1	11.8%	.	.	.	.	?
Nc1cc(Cl)ccc1C(=O)OCC(=O)N1CCCC1	11.1%	35.0	61.0%	82.9%	17.3*	-1.8%[46.1 µM]
CC(Cc1ccc(O)c(O)c1)C(C)Cc1ccc(O)c(O)c1 (centres undefined)	?	.	?	15.1µM*	.	?
Cc1ccc(S(=O)(=O)/N=C(\CSC(N)=O)Nc2ccccc2)cc1	3.6%	-12.1	-0.5%	.	-2.2	-8.8%
O=C(O)c1ccc(/C=N/Nc2cccc(C(F)(F)F)c2)cc1	.	120.4*	68.8%	55.1%	56.4*	-19.1%[46.1 µM]
CC(=O)c1ccc(NC(=O)Nc2ccncc2)cc1	.	57.1*	?	5.4%	28.1*	.
CC(C)=CCCC(C)NC(=O)NC1CCCCC1 (centres undefined)	?	38.1	9.4%	13.0%	22.6*	7.0%
CCCCN(CC)C(=O)c1ccc(-c2ccccc2)cc1	-4.6%	20.3	?	5.4%	-2.7	-11.0%
CC(=O)c1ccc(Nc2nc(C)nc3c2oc2ccccc23)cc1	.	-2.2	22.6%	.	8.1	-9.6%
Cc1ccccc1C(=O)Nc1cccc(C(=O)N/N=C/c2ccc3c(c2)OCO3)c1	?	55.4*	3.4%	3.0%	19.7*	-24.6%[46.1 µM]
COc1ccc(C=C(c2ccc(OC)cc2)c2ccc(OC)cc2)cc1	10.4%	-9.7	.	-7.0%	-3.1	0.7%
CCOC(=O)COc1cc(Br)c(C2NC(=O)NC(C)=C2C(C)=O)cc1OCC (centres undefined)	-22.8%[14.3 µM]	-17.5	.	9.28µM*	-5.7	-3.2%
C/C(=N/NS(=O)(=O)c1ccc(C)cc1)[C@H]1C[C@@H]1c1ccccc1	0.8%	17.5	-16.9%	10.4%	-1.5	2.3%[46.1 µM]
C[C@H](NC(=O)c1nc[nH]c1C(=O)NCC(=O)OC(C)(C)C)C(=O)OC(C)(C)C	.	-6.5	14.4%	34.3%	-3.0	.
COc1ccccc1N(C)S(=O)(=O)c1ccc(C)c(C(=O)N2CCCCCC2)c1	-3.3%	.	?	?	.	-22.6%
